Results: PubChem BioAssay AID1159580 (chemical genetic matrix, 2015)
Out of some 5,500 compounds screened, about 2,000 (36%) were called active. Not shown: some 18% with an inconclusive outcome. Rule as the data show it: active = normalized growth mostly below about 0.91 (no sharp cut-off); inconclusive = no clear call, values can overlap the other calls; inactive = mostly above about 0.92. The list shows a part of the results.

Experiment: chemical genetic growth profiling, strain panel (AID 1159580);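 also: tested at 20 µM; growth read once vehicle control cultures reached saturation at 30 °C; 1 = growth at the plate median or of vehicle wells; lower values mean less growth of the strain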
Details: growth OD
[1] = S. cerevisiae deletion strains, locus YAL013W, strain DEP1, active compounds read low
[2] = S. cerevisiae deletion strains, locus YBR229C, strain ROT2, active compounds read low
[3] = S. cerevisiae deletion strains, locus YDL101C, strain DUN1, active compounds read low
[4] = S. cerevisiae deletion strains, locus YDL134C, strain PPH21, active compounds read low
[5] = S. cerevisiae deletion strains, locus YEL061C, strain CIN8, active compounds read low
[6] = S. cerevisiae deletion strains, locus YGR078C, strain PAC10, active compounds read low
[7] = S. cerevisiae deletion strains, locus YHR030C, strain SLT2, active compounds read low
[8] = S. cerevisiae deletion strains, locus YJR043C, strain POL32, active compounds read low
[9] = S. cerevisiae deletion strains, locus YLR039C, strain RIC1, active compounds read low
[10] = S. cerevisiae deletion strains, locus YLR262C, strain YPT6, active compounds read low
[11] = S. cerevisiae deletion strains, locus YMR307W, strain GAS1, active compounds read low
[12] = S. cerevisiae deletion strains, locus YNL153C, strain GIM3, active compounds read low
[13] = S. cerevisiae deletion strains, locus YNL322C, strain KRE1, active compounds read low
[14] = S. cerevisiae deletion strains, locus YPL055C, strain LGE1, active compounds read low

Measured: normalized growth

Nc1nc2ncc(C(=O)O)nc2c(=O)[nH]1
inactive: [1] 1.01 | S. cerevisiae deletion strains, locus YBR021W, strain FUR4, active compounds read low 1 | [2] 1.01 | S. cerevisiae deletion strains, locus YCL029C, strain bik1, active compounds read low 1.03 | S. cerevisiae deletion strains, locus YDL035C, strain GPR1, active compounds read low 1 | S. cerevisiae deletion strains, locus YDL074C, strain BRE1, active compounds read low 1.01 | [3] 1.01 | [4] 1.01 | S. cerevisiae deletion strains, locus YDL185W, strain tfp1, active compounds read low 1.04 | S. cerevisiae deletion strains, locus YDL192W, strain arf1, active compounds read low 1.03 | S. cerevisiae deletion strains, locus YDR101C, strain arx1, active compounds read low 1.03 | S. cerevisiae deletion strains, locus YDR162C, strain NBP2, active compounds read low 1.03 | S. cerevisiae deletion strains, locus YDR318W, strain mcm21, active compounds read low 1.02 | S. cerevisiae deletion strains, locus YDR388W, active compounds read low 1.02 | S. cerevisiae deletion strains, locus YDR502C, strain sam2, active compounds read low 1.04 | [5] 1.01 | S. cerevisiae deletion strains, locus YER110C, active compounds read low 1.05 | S. cerevisiae deletion strains, locus YER155C, strain BEM2, active compounds read low 1.01 | S. cerevisiae deletion strains, locus YER167W, strain BCK2, active compounds read low 1.01 | S. cerevisiae deletion strains, locus YGL078C, strain dbp3, active compounds read low 1.03 | S. cerevisiae deletion strains, locus YGL086W, strain mad1, active compounds read low 1 | S. cerevisiae deletion strains, locus YGL248W, strain PDE1, active compounds read low 1.02 | [6] 1.01 | S. cerevisiae deletion strains, locus YGR135W, strain pre9, active compounds read low 1.01 | S. cerevisiae deletion strains, locus YGR252W, strain gcn5, active compounds read low 1.07 | [7] 1.01 | S. cerevisiae deletion strains, locus YHR079C, strain IRE1 (second series), active compounds read low 1.05 | S. cerevisiae deletion strains, locus YHR094C, strain hxt1, active compounds read low 1.04 | S. cerevisiae deletion strains, locus YHR129C, strain ARP1, active compounds read low 1.01 | S. cerevisiae deletion strains, locus YHR200W, strain rpn10, active compounds read low 1 | S. cerevisiae deletion strains, locus YIL066C, strain RNR3, active compounds read low 1.02 | S. cerevisiae deletion strains, locus YIL073C, strain SPO22, active compounds read low 1.1 | S. cerevisiae deletion strains, locus YIL125W, strain kgd1, active compounds read low 1.03 | S. cerevisiae deletion strains, locus YIR030C, strain dcg1, active compounds read low 1.04 | S. cerevisiae deletion strains, locus YJL095W, strain BCK1, active compounds read low 1.01 | S. cerevisiae deletion strains, locus YJL134W, strain LCB3, active compounds read low 1.01 | S. cerevisiae deletion strains, locus YJL168C, strain set2, active compounds read low 1.05 | S. cerevisiae deletion strains, locus YJL187C, strain SWE1 (second series), active compounds read low 1.01 | [8] 0.997 | S. cerevisiae deletion strains, locus YKL009W, strain mrt4, active compounds read low 1.02 | S. cerevisiae deletion strains, locus YKL068W, active compounds read low 1.03 | S. cerevisiae deletion strains, locus YKL085W, strain MDH1 (second series), active compounds read low 1.01 | S. cerevisiae deletion strains, locus YKL085W, strain MDH1, active compounds read low 1.01 | S. cerevisiae deletion strains, locus YKR001C, strain vps1, active compounds read low 1.02 | [9] 1.03 | S. cerevisiae deletion strains, locus YLR058C, strain SHM2, active compounds read low 1.01 | S. cerevisiae deletion strains, locus YLR102C, strain apc9, active compounds read low 1.04 | [10] 1.03 | S. cerevisiae deletion strains, locus YLR268W, strain sec22, active compounds read low 1.04 | S. cerevisiae deletion strains, locus YLR330W, strain CHS5, active compounds read low 1.01 | S. cerevisiae deletion strains, locus YLR342W, strain FKS1 (second series), active compounds read low 0.998 | S. cerevisiae deletion strains, locus YLR371W, strain rom2, active compounds read low 1.06 | S. cerevisiae deletion strains, locus YLR418C, strain cdc73, active compounds read low 1.03 | S. cerevisiae deletion strains, locus YML016C, strain PPZ1, active compounds read low 1.01 | S. cerevisiae deletion strains, locus YML032C, strain rad52, active compounds read low 1.02 | S. cerevisiae deletion strains, locus YML124C, strain tub3, active compounds read low 1.02 | S. cerevisiae deletion strains, locus YMR078C, strain ctf18, active compounds read low 1.05 | S. cerevisiae deletion strains, locus YMR223W, strain ubp8, active compounds read low 1.03 | [11] 1.01 | S. cerevisiae deletion strains, locus YNL067W, strain RPL9B, active compounds read low 1.01 | [12] 1.01 | S. cerevisiae deletion strains, locus YNL233W, strain BNI4, active compounds read low 1 | S. cerevisiae deletion strains, locus YNL250W, strain rad50, active compounds read low 1.03 | S. cerevisiae deletion strains, locus YNL271C, strain bni1, active compounds read low 1.03 | S. cerevisiae deletion strains, locus YNL298W, strain CLA4, active compounds read low 1.04 | S. cerevisiae deletion strains, locus YNL307C, strain MCK1, active compounds read low 1.06 | [13] 1.01 | S. cerevisiae deletion strains, locus YNR052C, strain pop2, active compounds read low 1.03 | S. cerevisiae deletion strains, locus YOL012C, strain htz1 1.02 | S. cerevisiae deletion strains, locus YOL147C, strain pex11, active compounds read low 1.04 | S. cerevisiae deletion strains, locus YOR061W, strain CKA2, active compounds read low 1.02 | S. cerevisiae deletion strains, locus YOR069W, strain VPS5, active compounds read low 1.01 | S. cerevisiae deletion strains, locus YOR136W, strain idh2, active compounds read low 1.04 | S. cerevisiae deletion strains, locus YOR144C, strain elg1, active compounds read low 1.03 | S. cerevisiae deletion strains, locus YOR184W, strain ser1, active compounds read low 1.04 | S. cerevisiae deletion strains, locus YOR316C, strain cot1, active compounds read low 1.06 | [14] 1.01 | S. cerevisiae deletion strains, locus YPR119W, strain clb2, active compounds read low 1.03 | S. cerevisiae deletion strains, locus YPR141C, strain kar3, active compounds read low 1.02 | S. cerevisiae deletion strains, locus YPR163C, strain tif3, active compounds read low 1.05 | S. cerevisiae deletion strains, locus YPR167C, strain met16, active compounds read low 1.06 | S. cerevisiae deletion strains, strain wtn01, active compounds read low 1.02 | S. cerevisiae strains, strain wild type, active compounds read low 1.01

COc1cccc(C2C3=C(CC(C)(C)CC3=O)OC3=C2C(=O)CC(C)(C)C3)c1O
inactive: [1] 1 | [2] 0.987 | S. cerevisiae deletion strains, locus YCL061C, strain MRC1, active compounds read low 1.02 | [3] 1.01 | [4] 0.978 | S. cerevisiae deletion strains, locus YDR150W, strain NUM1, active compounds read low 1.04 | [5] 0.965 | [6] 1 | [7] 1.08 | S. cerevisiae deletion strains, locus YHR087W, strain rtc3, active compounds read low 0.958 | [8] 1.03 | S. cerevisiae deletion strains, locus YJR075W, strain HOC1, active compounds read low 1 | S. cerevisiae deletion strains, locus YKL190W, strain CNB1, active compounds read low 0.988 | [9] 1.08 | S. cerevisiae deletion strains, locus YLR058C, strain SHM2 (second series), active compounds read low 0.991 | S. cerevisiae deletion strains, locus YLR085C, strain ARP6, active compounds read low 0.977 | [10] 1.04 | S. cerevisiae deletion strains, locus YML094W, strain GIM5, active compounds read low 1.01 | S. cerevisiae deletion strains, locus YMR219W, strain ESC1, active compounds read low 1 | S. cerevisiae deletion strains, locus YMR263W, strain SAP30, active compounds read low 0.999 | [11] 0.876 | S. cerevisiae deletion strains, locus YNL128W, strain TEP1, active compounds read low 0.983 | [12] 1 | S. cerevisiae deletion strains, locus YNL298W, strain CLA4 (second series), active compounds read low 0.927 | [13] 0.993 | S. cerevisiae deletion strains, locus YNR030W, strain Alg12, active compounds read low 0.977 | S. cerevisiae deletion strains, locus YOL006C, strain TOP1, active compounds read low 0.947 | [14] 1 | S. cerevisiae deletion strains, locus YPL241C, strain CIN2, active compounds read low 1.01 | S. cerevisiae deletion strains, locus YPR135W, strain CTF4, active compounds read low 0.976
